This passage reports viability results from PubChem BioAssay AID818 (SRMLSC, 2007).

Hit rate of the full screen: of about 140,000 compounds, about 2,100 (1.5%) were called active. The full list was thinned out, with actives kept by preference. Values without a mark were called inactive.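 How the source made its calls: active means viability at or under a set limit, the compound median less 4 SD (cut at about 6% in these data); inactive means the rest.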

The nature of this experiment: primary screen for growth suppressors in beta-catenin knockout HCT116 cells (colon tumor, human) (AID 818).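 Further: 0% = Hyamine 1622 control at 20 µM and 100% = untreated cell control.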 Particulars: CellTiter-Glo, 60 h, at 10 µM, stronger effect = lower value. Background: ATP-based viability assays read luminescence as a measure of living cells.
The term viability denotes a read-out of living cells in per cent, often relative to untreated cells. As for `COc1ccc(C(=O)OCC(=O)NC(=O)CCSc2ccccc2)cc1`, the viability is 97.4%.

As to `Cc1ccc(-c2nnc(-c3ccc(NC(=O)c4cccs4)cc3)o2)cc1`, the viability was 2.05% (active). The value for `N#Cc1c(N)n(CCOC(=O)c2ccc(Cl)cc2)c2nc3ccccc3nc12` was 84.2%; that for `Cc1cc2c(C)nc(N/N=C/c3ccccc3)nc2o1` was 92%; that for `COc1ccc(C)cc1Nc1nc(-c2c(C)[nH]c3ccccc23)cs1` was 89.8%. Consider `CCOc1cc(N2CCOCC2)c(OCC)cc1NC(=O)COC(=O)[C@H](Cc1c[nH]c2ccccc12)NC(C)=O`, for which the viability was 87.2%.

Turning to `CC(C)(C)c1nnc(N/N=C/c2ccc(O)cc2)n(N)c1=O`, the viability was 90.8%. The value for `CC1CCCC(NC(=O)COC(=O)[C@@H]2CC(O)CN2S(=O)(=O)c2ccc3c(c2)OCCO3)C1C` (some centres not stated) was 96.2%. Under `COc1cccc2cc(C(=O)N(C)C)c(=O)oc12` stands 1.59% (active); under `O=C(CC1NCCNC1=O)Nc1cc(Cl)cc(Cl)c1` (configuration not stated), 87.8%; under `CCOc1ccc(NC(=O)CCC(=O)n2nc(C)cc2C)cc1`, 96.2%. In the case of `Cc1cc(NC(=O)/C=C/C(=O)N(c2ccccc2C)C(C(=O)NC2CCCC2)c2ccc(F)cc2)no1` (configuration not stated), the viability is 5.76% (active). Turning to `CCC(C)(NC(=O)c1ccccn1)C(=O)NC1CCCCC1` (configuration not stated), the viability is 89.8%. Under `COc1ccc2nc(Nc3nc4ccc(NC(C)=O)cc4s3)sc2c1` stands 2.25% (active). Under `CSCCC(Nc1ccc(S(=O)(=O)N2CCOCC2)cc1[N+](=O)[O-])C(=O)OCC(=O)N(C(C)C)C(C)C` (configuration not stated) stands 92.2%. Under `COc1ccc(C2CC(c3ccccc3)=NN2C(=O)c2ccc(Cl)c([N+](=O)[O-])c2)cc1` (configuration not stated) stands 10.9%; under `O=C(/C=C/NCc1ccc(F)cc1)c1ccccc1`, 87.5%; under `COc1ccccc1OCc1ccc(C(=O)N2CCN(C)CC2)o1`, 101%. Turning to `Cc1ccc(SCC(=O)c2sc(-c3ccccc3)nc2C)cc1`, the viability is 94.5%.

In the case of `Cc1ccc(-c2nc(-c3cccnc3)sc2CC(=O)Nc2ccc(C)c(Cl)c2)cc1`, the viability is 58.3%. The value for `FC(F)(F)c1cccc(NC(=S)Nc2cccc(Cl)c2)c1` was 5.77% (active); that for `c1ccc2[nH]c(NCCN3CCOCC3)nc2c1` was 92%. The value for `CC1(c2ccccc2)CC(C)(C)N(C(=O)c2cc([N+](=O)[O-])cc([N+](=O)[O-])c2)c2ccccc21` (configuration not stated) was 69%. The value for `O=C(COC(=O)Cc1ccc(Br)cc1)Nc1c(F)c(F)c(F)c(F)c1F` was 94.5%; that for `CC(C)(C)c1ccc(C(=O)CSc2ncn[nH]2)cc1` was 94.5%. In the case of `Cc1ccc2c(c1)C(c1ccccc1)N(C(=O)c1ccc(S(=O)(=O)N3CCOCC3)cc1)CC(=O)N2` (configuration not stated), the viability is 94.9%. The value for `CCN(CC)CCOc1ccc2c(c1)C(=NNC(=O)c1ccccn1)c1cc(OCCN(CC)CC)ccc1-2` was 0.37% (active); that for `CCCc1nc(SCC(=O)Nc2ccc(S(=O)(=O)N(C)C)cc2)c2ccccc2n1` was 72.2%. Under `COc1cc2c(cc1OC)C(Nc1ccc(S(N)(=O)=O)cc1)=NC(C)(C)C2` stands 101%; under `CCCOC(=O)c1c(NC(=O)c2cnn3c2NC(c2ccccc2)CC3C(F)(F)F)sc2c1CCCC2` (configuration not stated), 61%; under `COc1ccc(CC(=O)Nc2ccc(-c3nnc(-c4ccc(C)cc4)o3)cc2)cc1`, 5.04% (active). Under `O=c1c2sccc2nc(SCc2cc(=O)n3ccccc3n2)n1-c1ccc(Br)cc1` stands 59.1%; under `COc1cc(/C=C2\SC(=S)N(Nc3ncc(C(F)(F)F)cc3Cl)C2=O)cc(OC)c1OC`, 109%.

`COc1cccc2sc(Nc3nc(C)c(C(C)=O)s3)nc12`: the viability was 5.29% (active). As for `Cc1noc(COc2ccccc2OCC(O)CNC(C)(C)C)n1` (configuration not stated), the viability was 98.6%. Under `O=c1[nH]n(-c2cccc(Cl)c2)c2ncccc12` stands 85.9%. As to `COC(=O)Cc1ccc(NC(=S)NCc2ccc(Cl)cc2)cc1`, the viability is 84.8%.

Take `N#C/C(=C(/O)COC(=O)COc1ccc(Cl)cc1)c1nc2ccccc2[nH]1`: the viability was 5.63% (active). The value for `COc1ccc(/C(C)=N/NC(=O)CCC(=O)Nc2ccc(Cl)cc2Cl)c(OC)c1` was 91.2%; that for `NC1=NC(=O)S/C1=C\c1ccc(O)cc1` was 78.6%. The value for `O=[N+]([O-])c1c(NCCO)cc(Sc2nc3ccccc3s2)c2nonc12` was 1.67% (active); that for `Cc1cc(C)cc(OCC(=O)Nc2nc3ccc([N+](=O)[O-])cc3s2)c1` was 109%; that for `CCOC(=O)C(NC(=O)CC(C)C)(Nc1sc2c(c1C(N)=O)CCCC2)C(F)(F)F` (configuration not stated) was 97.2%. Under `CC(C)(C)SCCNC(=O)c1cccc([N+](=O)[O-])c1` stands 97.8%. Consider `c1ccc(C2CNCc3c2ccc2ccccc32)cc1` (configuration not stated), for which the viability is 11.3%. Under `O=C(Cc1cccc2ccccc12)NCCC1=CCCCC1` stands 85.5%. Consider `O=C(NCc1ccc2c(c1)OCO2)c1ccc2c(c1)C(=O)N(CC1CCCO1)C2=O` (configuration not stated), for which the viability is 1.74% (active). `O=C(Nc1cc(N2CCOCC2)ncn1)NC1(C(F)(F)F)Oc2ccc(Cl)cc2O1` (configuration not stated): the viability is 76.8%. Consider `CCCCc1nc(NCCN)c(C#N)c2c1CSC(C)(C)C2`, for which the viability is 1.71% (active). Under `COc1cc2c(cc1OC)C(C(C)C)=NC(C)(C)C2` stands 95.1%; under `O=C(Nc1ccccc1)/C(=C/c1ccc([N+](=O)[O-])cc1)NC(=O)c1ccccc1`, 87.1%. For the compound `N=C(N)SCc1cccc2ccccc12`, the viability was 79.3%. Under `Cc1ccc(/C=N/NC(=O)COc2ccccc2-c2ccccc2)cc1` stands 13.9%. Turning to `COC(=O)C1NN=C(C(=O)c2ccc(Br)cc2)C1c1cccc(Br)c1` (configuration not stated), the viability is 96.8%. Under `CCOc1ccc(NC(=O)CN2CCN(CC(=O)Nc3ccc(OC)cc3)CC2)cc1` stands 85.4%; under `S=C(NCc1ccc(Cl)cc1)NC12CC3CC(CC(C3)C1)C2`, 3.01% (active). The value for `O=C(NN1C(=O)C2C3C=CC(C3)C2C1=O)c1ccco1` (configuration not stated) was 93.7%; that for `CC(=O)N1CC(C)c2scc(C)[n+]2-c2ccccc21` (configuration not stated) was 91.2%. The value for `CCOc1cc(/C=N/NC(=O)OC)ccc1OCCSc1ccc(Cl)cc1` was 93.9%.

As to `Cc1csc(NC(=O)NC2(C(F)(F)F)Oc3ccccc3O2)n1`, the viability was 5.7% (active). For `COc1cccc(/C=N/NC(=O)CNC(=O)c2ccc(S(=O)(=O)N3CCOCC3)cc2)c1OC`, the viability is 90.8%. The value for `Nc1ccc(Nc2ccccc2)cc1` was 5.41% (active). The value for `Cc1ccnc(NS(=O)(=O)c2ccc(NC(=O)c3ccc(S(=O)(=O)N4CCOCC4)cc3)cc2)n1` was 97%; that for `CC(C)(C)c1ccc(C(=O)NCCn2c(N)c(C#N)c3nc4ccccc4nc32)cc1` was 66.5%. The value for `Cc1nc(-c2ccc(NC(=O)c3cccs3)cc2)cs1` was 67%.

On to `Cc1cc(C)c(C#N)c(SCC(=O)NN2CC(=O)N(c3ccccc3F)CC2=O)n1`, for which the viability is 99.8%.

Turning to `CCC(CC)C(=O)N1CC(=O)Nc2ccc(Br)cc2C1c1ccccc1` (configuration not stated), the viability is 80.3%.

Turning to `COC(=O)c1c(NC(=O)CN2CCN(S(=O)(=O)c3ccccc3[N+](=O)[O-])CC2)sc2c1CCC(C)C2` (configuration not stated), the viability was 90.5%. `CCC(C)N1C(=O)S/C(=C/c2ccc(Sc3nc4ccccc4[nH]3)o2)C1=O` (configuration not stated): the viability is 4.08% (active). The value for `CC(C)[C@H](NC(=O)c1ccc(F)cc1)C(=O)OCC(=O)NC(=O)c1cccn1C` was 93.5%; that for `O=C(c1ccc(CSc2ccccc2)cc1)N1CCCCCC1` was 65.2%. For the compound `CCC(=O)/C=C1\Sc2ccccc2N1CC`, the viability was 89%. With `COCCCNC(=S)NC(=O)c1ccc([N+](=O)[O-])cc1`, the viability is 95.7%. Under `COc1ccc(NC(=S)N2CCCC(CO)C2)c(OC)c1` (configuration not stated) stands 100%.

Consider `Cc1cc(/C=C2\SC(=Nc3ccc(N4CCOCC4)cc3)N(C)C2=O)c(C)n1-c1cccnc1`, for which the viability is 54.8%. Under `O=C(CSc1nc2ccccc2[nH]1)c1cccs1` stands 78.2%.

In the case of `CC(=O)Nc1ccc(S(=O)(=O)NCC(=O)OCc2cc(=O)oc3ccc4ccccc4c23)cc1`, the viability was 83.8%. Under `C=CCn1c(SCC(N)=O)nnc1-c1cc2c(s1)CCC(CC)C2` (configuration not stated) stands 91.1%; under `COc1ccc(S(=O)(=O)Nc2ccc(O)c(Sc3nc4ccccc4s3)c2)cc1`, 82.2%. As to `C=CCn1c(CCNC(=O)c2cccs2)n[nH]c1=S`, the viability is 99.3%. The value for `COc1ccc(C(=O)O/N=C(\N)Cc2ccc(Cl)cc2Cl)cc1OC` was 79.8%; that for `COc1cccc(/C=N\NC(=O)C2=NNC(=O)C2C)c1O` (configuration not stated) was 45.9%; that for `CN(C)S(=O)(=O)c1cccc(NC(=S)N/N=C/C(=O)c2ccccc2)c1` was 6.06% (active). The value for `Cc1nc(SCc2ccc(F)cc2)c([N+](=O)[O-])[nH]1` was 89.8%; that for `Cc1cc(C(C)(C)C)cc(C)c1N` was 100%. Consider `CN(c1ccccc1)S(=O)(=O)c1ccc(Cl)c(C(=O)NCCc2c[nH]c3ccccc23)c1`, for which the viability was 78.7%.

Regarding `O=C(NCc1ccc(Cl)c(Cl)c1)c1cccnc1`, the viability is 92.2%. Under `Fc1ccccc1/C=C1\CCCC2=C1Nc1ncnn1C2c1ccccc1F` (configuration not stated) stands 4.91% (active). The value for `Cn1cc(/C=C/c2nc3ccccc3c(=O)n2-c2cccc([N+](=O)[O-])c2)c2ccccc21` was 66.3%; that for `O=C(/C=C/c1ccc(Cl)cc1Cl)NCc1ccco1` was 102%.

Turning to `Cc1ccc(-c2nn(-c3ccccc3)cc2/C=N/NC(=O)c2ccc3c(c2)OCO3)cc1`, the viability is 36.6%. The value for `CCn1ncc(CNC(=O)C2(C)CC2(Br)Br)c1C` (configuration not stated) was 94.3%.
